PubChem BioAssay AID720580 (National Center for Advancing Translational Sciences (NCATS), 2013)
Out of some 330,000 compounds screened, about 1,500 (0.45%) were called active. Not shown: some 6% with an inconclusive outcome. Calls come from the whole dose curve; tested in A549 cells. Only a selection was taken, and actives are over-represented in it overall.

assay: qHTS for Stage-Specific Inhibitors of Vaccinia Orthopoxvirus: Venus Reporter Primary qHTS; details: Vaccinia virus Venus reporter expression, fluorescence; series mostly up to 36.5 µM; activity change, negative = inhibition: at the top concentration; note: nearly all actives have a fitted effect of over 30% in size
% is set by controls: 0 for no effect and ±100 for the full control effect; potency is the fitted concentration of half-maximal effect.

Compound | Potency | activity change, negative = inhibition
Cc1ccc(C)c(-n2c(SCC(=O)O)nc3sc4c(c3c2=O)CCCC4)c1 | – | -18.6% (inactive)
COc1ccc(-c2c(C)cc3oc(=O)cc(-c4ccccc4)c3c2C)cc1F | – | -20.5% (inactive)
COc1ccc(S(=O)(=O)N2CCCCC2c2cc(C(=O)NCc3ccc(F)cc3)no2)cc1 (stereo unspecified) | – | -10.1% (inactive)
COc1ccc(NC(=O)CN2C(=O)NC(C)(c3ccccc3)C2=O)cn1 (stereo unspecified) | – | -4.42% (inactive)
CC1=C(C(=O)Nc2ccccc2)S(=O)(=O)CCO1 | 0.794 µM (active) | –
CCc1ccc(-c2nn(-c3ccccc3C)cc2C(=O)N2CCN(C3CCS(=O)(=O)C3)CC2)cc1 (stereo unspecified) | – | -1.86% (inactive)
O=C(NC1(C(F)(F)F)NC(=O)N(C2CCCCC2)C1=O)c1ccco1 (stereo unspecified) | – | -16.3% (inactive)
COc1cc(NC(=O)c2[nH]cnc2C(N)=O)cc(C(=O)Nc2cccc(C(F)(F)F)c2)c1 | 10 µM (active) | –
Cc1cccc(C)c1NC(=O)C(c1cccc2ccccc12)n1c(=O)c(-c2ccco2)nc2ccccc21 (stereo unspecified) | – | -16.4% (inactive)
COc1ccc(C(=O)c2c3ccc([N+](=O)[O-])cc3[n+]([O-])n2CCCN)cc1 | 10 µM (active) | –
Clc1ccc(Cn2ncc3c(NCc4cccnc4)ncnc32)cc1 | 8.91 µM (active) | –
CC(=O)c1cccc(-c2cnc3c(NC=O)cc(-c4ccc(N(C)C)cc4)cn23)c1 | – | 19.6% (inactive)
C#CCOCCOCCOCCNc1nc(N2CCN(C(=O)Cn3cc(CCCCN)nn3)CC2)nc(N2CCN(C(=O)[C@H](CCCCN)n3cc(CCC(=O)O)nn3)CC2)n1 | – | -4.71% (inactive)
CN(N=O)c1ccc(C=C2c3ccccc3-c3ccccc32)cc1 | – | -10.5% (inactive)
CC(C)n1cnc2c(Nc3cccc(Cl)c3)nc(N(CCO)CCCO)nc21 | 11.2 µM (active) | –
CC1(C(=O)NCC2CCOCC2)Cc2c(-c3cccc(C(N)=O)c3)ccnc2O1 (stereo unspecified) | – | -7.77% (inactive)
CC(C)(C)c1ccc(C(=O)C[N+]2(C)CCCc3ccccc32)cc1 (stereo unspecified) | – | -21.8% (inactive)
Nc1ncn(C2OC(CO)C(O)C2O)c(=O)n1 (stereo unspecified) | 10 µM (active) | –
Cc1cccc(-n2c(C)cc(/C=N/NC(N)=S)c2C)c1 | – | -19.7% (inactive)
CCCC[C@@H]1CN=C(N)N1CCCC | – | -24.8% (inactive)
C[C@@]12CCC3C(CC[C@@H]4CC(O)CC[C@@]34C)C1CCC2O (stereo partly specified) | – | 0% (inactive)
Cc1ccc(C(=O)O)cc1NC(=O)c1ccc(Cn2nc(C)c(Cl)c2C)o1 | – | -7.79% (inactive)

Compound | Potency | activity change, negative = inhibition
CC(CCC(=O)O)C1CCC2C3C(O)C[C@@H]4CC(O)CC[C@@]4(C)C3CC[C@@]12C (stereo partly specified) | inactive | –
O=c1[nH]c(N2CCN(Cc3ccc4c(c3)OCO4)CC2)nc2c1CCCC2 | – | -2.01% (inactive)
Cc1ccc(-c2nc(=N)sn2Cc2ccccc2)cc1 | – | -10.9% (inactive)
O=c1[nH]c(NCCO)nnc1Cc1ccc(Cl)cc1 | – | 1.34% (inactive)
CC(C)(C)CC(C)(C)NCC(O)COCCOc1ccc(Br)cc1 (stereo unspecified) | 10 µM (active) | –
CC(C)(C)C1CCC(NC(=O)c2cnn3c2NC(=C2CC2)C=C3C(F)F)CC1 (stereo unspecified) | – | -29.1% (inactive)
CN1CCN(c2ccc(NC(=O)c3cc(Cl)c4c(c3)OCCO4)cc2)CC1 | – | -3.42% (inactive)
CCCNC(=O)C1(C)CCN(Cc2ccc(Cl)c(Cl)c2)C1 (stereo unspecified) | – | 3.72% (inactive)
O=C1Nc2ccccc2NC(c2ccc3c(c2)OCO3)=C1N(Cc1ccc(F)cc1)C(=O)c1ccco1 | – | 8.77% (inactive)
CCc1ccc(-c2nn(-c3ccccc3)cc2CSC(=N)N)cc1 | 11.2 µM (active) | –
CN(C)c1ccc(/C=C/c2sc3ccccc3[n+]2C)cc1 | – | 66.9% (inactive)
Cn1c(=O)[nH]c(=O)c2c1nc(N1CCN(C(c3ccccc3)c3ccccc3)CC1)n2CCO | 12.6 µM (active) | –
O=C1NC[C@H](Cc2ccc(O)cc2)N(C[C@H]2CCCN2C[C@H](Cc2ccccc2)N2C[C@H](Cc3ccccc3)N(CCc3ccccc3)C(=O)C2=O)C1=O | – | -2.33% (inactive)
COC1C(O)C(C)OC(OC2CCC3(C=O)C(CCC4C3CCC3(C)C(C5=CC(=O)OC5)CCC43O)C2)C1O (stereo unspecified) | 0.1 µM (active) | –
CCOC(=O)N1CCN(C(=O)C[C@@H]2C[C@@]3(C(=O)OC)CCCCC=C3N(CCC3=CCCCC3)C2=O)CC1 | – | -3.65% (inactive)
CCC(c1nc2ccccc2[nH]1)n1c(=O)c(-c2cccs2)nc2ccccc21 (stereo unspecified) | – | -17% (inactive)
COc1ccc(C(C)(NC(C)=O)c2nc(-c3ccc(S(C)(=O)=O)cc3)cs2)cc1 (stereo unspecified) | – | 8.43% (inactive)
COc1ccc(-c2c(C)cc3oc(=O)cc(-c4ccccc4)c3c2C)cc1OC | – | -14.3% (inactive)
CCOc1ccc2nc(N3CCCN(CCCn4cccn4)CC3)nc(C)c2c1 | – | -19.6% (inactive)
CN(C)c1ccc(/C=C/C=C/c2ccnc3ccccc23)cc1 | – | 128% (inactive)
COc1cccc(-c2nc(Nc3ccncc3)c3ccccc3n2)c1 | – | 19.3% (inactive)
CCCCn1nnnc1C(c1cccc(OC)c1OC)N1CCN(C/C=C/c2ccccc2)CC1 (stereo unspecified) | – | -4.84% (inactive)

Compound | Potency | activity change, negative = inhibition
Cc1cccc(NC(=O)NC(=S)NC(=O)c2ccccc2)c1 | 10 µM (active) | –
COc1ccc2c(C(=O)c3ccc(C)cc3)n(CCC(N)=O)[n+]([O-])c2c1 | – | -5.46% (inactive)
COc1ccc(S(=O)(=O)N[C@@H]2C=C[C@@H](CC(=O)N3CCc4ccccc4C3)O[C@@H]2CO)cc1 | – | -15.7% (inactive)
COc1cccc(CNC(=O)[C@@H]2CCCN2C(=O)[C@@H]2CCCN2C(=O)c2ccccc2)c1 | – | 2.4% (inactive)
COc1ccc(NC(=O)CN(C)CC(=O)Nc2cccc(C(F)(F)F)c2)cc1 | – | -12.9% (inactive)
CN(C(=N)N)c1ccc(/C=C2\C=Cc3ccccc32)cc1 | – | -17.4% (inactive)
Cc1cc(/C=C2/SC(=O)N(CC(=O)N3CCCC3)C2=O)ccc1N1CCOCC1 | – | -17.6% (inactive)
CCOCCC(=O)Nc1ccc2c(c1)c(=O)n(C)n2-c1ccc2ccccc2c1 | – | -25.4% (inactive)
Nc1nc2c(Br)ccc(Br)c2cc1C(=O)NCCc1ccccc1 | – | -9.13% (inactive)
CC(C)Sc1nc(N)nc2c1ncn2C1OC(CO)C(O)C1O (stereo unspecified) | – | 2.2% (inactive)
CCCc1ccc(C(O)c2ncc(-c3cccc(OC)c3)[nH]2)cc1 (stereo unspecified) | – | -7.29% (inactive)
N=C1c2ccccc2-c2ccccc21 | – | -6.01% (inactive)
COc1ccc(CC(=O)Nc2ccc(C(=O)NC(C)(C)C)cc2)cc1 | – | -5.09% (inactive)
CCOc1ccc(-c2cc(C(=O)N/N=C/c3ccc(O)cc3)c3ccccc3n2)cc1 | – | 0% (inactive)
Brc1ccc2nc(-c3ccccc3)c(Cc3ccccc3)n2c1 | – | -0.0366% (inactive)
COC(=O)c1ccc2nc(-c3ccc(C)cc3)c(Cc3ccc(OC)cc3C)n2c1 | – | -2.33% (inactive)
CCOC(=O)[C@]12CCC=C1N(CCC1=CCCCC1)C(=O)[C@H](CC(=O)NCc1ccc(C)o1)C2 | – | -2.7% (inactive)
COc1ccc(C(=O)NCc2nnc(SCC(=O)NC3=NCCS3)n2C)cc1 | – | 1.83% (inactive)
O=C(Cc1ccc2c(c1)CCCC2)Nc1ccccc1Cl | – | -2.79% (inactive)
S=c1[nH]c(=S)c2n[nH]nc2[nH]1 | – | -10.3% (inactive)
CCc1nc2c(OCc3ccc(C(=O)OC)cc3)cccn2c1N(C)C(=O)C(C)C | – | -10.2% (inactive)
COc1ccc(CCNC(=O)CCc2ccccc2O)cc1OC | – | 3.53% (inactive)
